# Screens as filed in PubChem BioAssay.
# In the library only some 3.2% were active in any assay of this set; here they are far more common.
# SMARCA2 act = SMARCA2 function activation, primary screen. actives 1% (n = 370,000). activation, % at 9.1 µM. MG213 cells, MMTV-luciferase reporter, dexamethasone, overnight; in the data active = activation above about 7.8%;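 note: 0% = vehicle wells and 100% = reference activator wells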
# CDK5 inh = inhibitors of human CDK5/p35 kinase | inhibition, % at 10 µM | Recombinant CDK5/p35, ADP-Glo luminescence, 60 min | Q00535+Q15078 | actives 0.01% (n = 330,000);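 active = highest replicate inhibition of at least 50% and at least 75% of replicates reaching 50%; inconclusive = only one of the two criteria met; inactive = both criteria failed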;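 note: plate controls were DMSO neutral control for no effect and GW8510 at 10 µM for full effect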
# Target sequence (Q00535 whole entry, looked up): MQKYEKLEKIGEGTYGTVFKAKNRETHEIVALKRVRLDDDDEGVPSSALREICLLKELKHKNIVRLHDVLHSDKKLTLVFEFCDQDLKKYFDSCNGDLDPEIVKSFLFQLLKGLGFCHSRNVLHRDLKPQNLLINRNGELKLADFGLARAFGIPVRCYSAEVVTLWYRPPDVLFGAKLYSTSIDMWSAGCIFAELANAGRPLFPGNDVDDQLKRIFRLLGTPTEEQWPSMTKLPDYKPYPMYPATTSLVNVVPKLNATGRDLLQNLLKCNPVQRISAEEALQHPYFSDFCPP
# Target sequence (Q15078 whole entry, looked up): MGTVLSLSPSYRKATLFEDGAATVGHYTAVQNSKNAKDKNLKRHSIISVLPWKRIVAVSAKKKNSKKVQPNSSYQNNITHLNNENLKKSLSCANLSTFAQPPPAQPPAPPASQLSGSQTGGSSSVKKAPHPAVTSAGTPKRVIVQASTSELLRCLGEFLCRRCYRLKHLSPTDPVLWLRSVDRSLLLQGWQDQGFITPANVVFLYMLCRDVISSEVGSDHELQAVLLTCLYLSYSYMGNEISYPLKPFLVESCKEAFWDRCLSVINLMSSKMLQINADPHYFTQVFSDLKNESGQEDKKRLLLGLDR
# Rtt109 Vps75 = inhibitors of Candida albicans Rtt109/Vps75 histone acetyltransferase; Q5AAJ8; purified Rtt109/Vps75, ThioGlo CoA-SH fluorescence, 4 h; inhibition, % at 34.9 µM; actives 0.16% (n = 330,000); AID 540336;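 active = inhibition of at least 50% in every replicate; inconclusive = best replicate reaches 50% inhibition but some replicates fall short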
# Dyrk1A ADPGlo = blocks rat Dyrk1A kinase activity; Q63470; ADP-Glo luminescence, NFATc1 peptide; inhibition, % at 12.5 µM; actives 0.43% (n = 310,000); AID 504441; in the data active = inhibition above about 50%;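 note: plate controls were vehicle with enzyme for no effect and no enzyme for full effect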
# esBAF inh = blocks esBAF chromatin remodeling in mouse ES cells; Bmi1-luciferase knock-in reporter, 24 h; 100% = twice the neutral-well signal; reporter increase, % at 12.5 µM; actives 2% (n = 350,000); in the data active = activation above about 40%; inconclusive = no clear call, values can overlap the other calls;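 note: 0% = median of the plate's neutral control wells and 100% = double that signal; a rise in the Bmi1 reporter signal indicates esBAF inhibition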
# dFosB activator = mouse delta FosB homodimer activation. P13346. purified delta FosB, TAMRA-CDK5 oligo fluorescence polarization; percent of positive-control signal above neutral wells. activation, % at 25 µM. actives 0.99% (n = 340,000). AID 493131;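 active = mean activation above about 17%, with every replicate also reaching it, limit read from the data, passing the limit was not always enough; inconclusive = only one of the two conditions met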
# An asterisk follows results filed as active; ? = inconclusive; . = not tested or not shown; ! = not confirmed by another sample.
SMILES,SMARCA2 act,CDK5 inh,Rtt109 Vps75,Dyrk1A ADPGlo,esBAF inh,dFosB activator
Cc1nc2ccccc2nc(C)c1=NO,3.5,-6.0,1.1,-0.8,.,1.2
COc1cccc(NC(=O)Nc2nnc(CC(=O)Nc3ccccc3)s2)c1,-0.2,-2.1,-12.7,-6.0,-9.8,?
Cc1cc(NC(=O)CSc2nnnn2-c2ccc(C)c(C)c2)no1,0.8,-0.2,-1.2,-2.8,.,-6.7
Cc1cc(Br)ccc1OCC(=O)NC1CCCC1,-0.3,-2.8,2.2,1.3,51.9*,-1.6
O=c1c2cc([N+](=O)[O-])ccc2sn1-c1ccccc1,-0.3,.,.,.,11.9,.
CCc1nc(NC(C)(C)C)c2cnn(-c3ccccc3)c2n1,1.3,1.3,2.4,2.4,73.5*,-9.1
COc1ccccc1C#Cc1ccc2c(c1)O[C@@H](CN(C)C)[C@H](C)CN([C@H](C)CO)S2(=O)=O,.,.,.,.,-6.6,.
Nc1n[nH]c(N)c1N=Nc1cccc(C(F)(F)F)c1,0.3,0.9,5.2,1.2,51.3*,-6.1
CON(C)C(=O)/C=C/c1ccc([B-](F)(F)F)cc1,1.1,0.0,3.9,15.1,47.0*,-7.7
COc1ccc(S(=O)(=O)N(C)C[C@H]2OCCCC[C@H](C)Oc3ccc(NC(=O)c4ccncc4)cc3C(=O)N([C@@H](C)CO)C[C@@H]2C)cc1,.,.,.,.,-4.4,.
O=C(Nc1cccc2nsnc12)c1cccs1,3.6,0.2,6.5,6.2,46.8*!,-14.6
O=C(NCC[C@@H]1CC[C@H](NC(=O)C2CCCC2)[C@@H](CO)O1)c1cc(Cl)cc(Cl)c1,.,.,.,.,9.2,.
C[C@H]1CCCCO[C@@H](CN(C)C(=O)NC2CCCCC2)[C@@H](C)CN([C@@H](C)CO)C(=O)c2cc(NS(=O)(=O)c3cn(C)cn3)ccc2O1,.,.,.,.,3.4,.
Cc1ccc(CONC(=O)c2ccc(C)cc2)cc1,1.6,-0.6,8.9,-6.1,43.5*,-4.6
Cc1ccc(-c2csc(NC(=O)c3ccco3)n2)cc1C,2.5,0.9,-0.1,8.4,46.8*,-2.5
O=C(CCn1c(=S)[nH]c2cc3c(cc2c1=O)OCO3)NCCc1ccccc1Cl,-1.9,.,.,.,-11.1,.
COc1ccc(/C=C/C(=O)NC(=S)N2CCN(c3ccccc3OC)CC2)cc1,-1.7,1.1,-10.1,2.8,77.0*,7.0
CCc1cc([N+](=O)[O-])cc(CC)c1N,1.0,-0.5,-13.3,70.1*,-6.2,-3.8
CCOC(=O)c1nn(-c2ccc(C)c(C)c2)cc1O,7.0,-3.3,2.2,26.0,46.1*,-9.4
CC(=O)Nc1ccc(NC(=O)C2CCN(C(=O)c3ccc([N+](=O)[O-])cc3)CC2)cc1,0.7,-0.9,3.2,-0.6,.,-4.3
COc1ccccc1C(=O)Nc1nnc(-c2ccc(F)cc2)s1,0.5,-6.1,-0.4,9.2,51.7*,0.2
COc1ccc(NC(=O)Cn2nnc(C(=O)NCc3ccccc3)c2N)cc1Cl,0.6,0.4,0.0,-0.8,-2.8,14.4
CN(C)c1cccc(O)c1,-3.2,-1.4,-2.6,.,5.7,-1.8
Cc1cc(Nc2ccccc2)n(C(=O)c2ccc(Cl)cc2)n1,2.6,0.1,.,.,52.9*,-2.3
CCCCc1nc2cc(C(=O)NC(C)c3cnn(C)c3)ccc2o1 (stereo unspecified),3.8,0.4,-8.1,0.7,60.6*,-0.7
SMILES,SMARCA2 act,CDK5 inh,Rtt109 Vps75,Dyrk1A ADPGlo,esBAF inh,dFosB activator
O=C(NCC1COc2ccccc2O1)c1ccc(Br)s1 (stereo unspecified),1.6,0.5,7.2,2.9,42.2*,-12.0
C=CCn1cccc(C(=O)Nc2ccc(SC)cc2)c1=O,2.4,0.6,6.4,5.8,54.9*,-0.5
O=C(CCc1nnc(C2(c3ccc(Cl)cc3)CCC2)o1)NC1CC1,-3.1,2.7,0.2,-0.3,.,-2.3
CCc1nc2oc3cc(OC)ccc3c(=O)c2c(=O)n1-c1ccccc1,0.6,-0.4,4.2,-4.6,44.5*,-9.4
COc1cc2c(cc1NC(=O)CSc1ccccn1)oc1ccccc12,3.5,-0.5,-2.6,-6.2,48.7*,-11.7
O=C(c1ccc2c3n(nc2c1)-c1ccc(Cl)cc1CO3)N1CCCCC1,7.4,1.8,4.1,-3.8,47.4*,-1.9
Clc1ccc(-c2nnc(-c3ccccc3Cl)o2)cc1,5.8,0.9,-9.4,2.6,-10.2,-8.1
O=C(N/N=C/c1cccc(O)c1)c1ccc(COc2ccc3c(c2)CCC3)o1,4.6,-0.2,-4.1,0.9,51.6*,-9.4
CC(=O)Nc1ccccc1C(=O)C(=O)Nc1cccc(C(=O)NC2CC2)c1,-2.2,-0.2,2.3,-3.4,47.8*,1.1
CCC(=O)Nc1ccc2c(c1)OC[C@H](C)N(Cc1ccncc1)C[C@H](C)[C@@H](OC)CN(C)C2=O,.,.,.,.,-0.1,.
COc1ccc(NC(=O)N(C)C[C@H]2Oc3ccc(NS(=O)(=O)c4ccc(F)cc4)cc3CC(=O)N([C@@H](C)CO)C[C@@H]2C)cc1,.,.,.,.,1.2,.
O=C(Nc1scc(-c2ccccc2)c1C(=O)O)c1ccco1,0.4,-1.1,-5.1,-9.9,26.5,-1.0
COc1ccc(C2NCCc3c2[nH]c2ccccc32)cc1CSc1nc2ccccc2s1 (stereo unspecified),-0.7,-0.6,9.8,-2.3,.,79.8*
O=c1cc[nH]c2cc(Cl)ccc12,0.5,-0.3,1.4,32.9,-6.1,-2.7
CCOC(=O)C1CCN(c2ccc([N+](=O)[O-])c(C(C)=O)c2)CC1,-2.5,-1.1,115.5*,-5.1,-4.3,-9.3
O=C(N[C@@H]1CC[C@H](CC(=O)N2CCc3ccccc3C2)O[C@@H]1CO)C1CCOCC1,.,.,.,.,-1.3,.
Cc1cccc(NC(=O)C2CCCN(S(=O)(=O)c3ccc4[nH]c(=O)ccc4c3)C2)c1 (stereo unspecified),0.8,1.9,-6.0,7.4,1.9,44.6*
O=C(NCCc1ccncc1)[C@H]1[C@H](CO)[C@H]2Cn3c(ccc(-c4ccncc4)c3=O)[C@H]2N1C(=O)C1CC1,.,.,.,.,-4.0,.
Cc1csc(NC(=O)CSc2nc3sc(C)c(C)c3c(=O)[nH]2)n1,0.1,3.5,0.8,-7.8,12.9,-0.2
Cc1ccc(N=Nc2ccc(O)c(/C=N\NC(=O)c3ccc(N)cc3)c2)cc1C,-1.1,0.8,-8.0,3.1,13.2,46.8*
CCCC(=O)Nc1ccc2c(c1)C(=O)N(C)C[C@H](OC)[C@@H](C)CN(Cc1ccc(-c3ccccn3)cc1)[C@@H](C)CO2,.,.,.,.,111.8*,.
O=C(Nc1ccc2oc(-c3ccncc3)nc2c1)c1ccccc1F,0.9,-0.6,6.0,0.3,39.2,-9.5
CCNc1cccc2c1C(=O)N(C)C2=O,7.8*,0.7,-0.3,5.7,2.7,-0.7
C[C@@H]1CN([C@@H](C)CO)C(=O)c2cc(NC(=O)NC3CCCCC3)ccc2O[C@@H]1CN(C)C(=O)Nc1ccc2c(c1)OCO2,.,.,.,.,4.2,.
O=c1c2ccccc2sc2ccc(NCCCN3CCOCC3)cc12,7.3,-2.2,14.2,39.4,10.0,-7.2
